# Where “and” joins values, the source holds several entries; their conditions need not be identical. Identical values can stand only once. Records with an inconclusive call do not appear. Where a call stands in place of a potency, no number is given. More than one record can exist for a structure, and the calls need not agree. Calls of active or inactive are those of the source. Calls follow the shape of the dose curve; as a rule, active = well fitted cell-killing curve with a large enough effect in the repeat runs; inconclusive = weak or mixed curves, or effect the other way; inactive = flat fitted curve, though single readings scatter.
# Test: qHTS assay to identify small molecule that activate the aryl hydrocarbon receptor (AhR) signaling pathway - cell viability counter screen (AID 743086); also: nearly all actives have a fitted effect of over 45% in size
# Conditions: HepG2-AhR-luc viability, CellTiter-Fluor, 24 h; series mostly up to 70.3 µM
# Text: U.S. Tox21 Program National Center for Advancing Translational Sciences [NCATS] NIH Chemical Genomics Center [NCGC] U.S. Environmental Protection Agency [EPA] National Institutes of Environmental Health Sciences [NIEHS] National Toxicology Program [NTP] U.S. Food and Drug Administration [FDA] Tox21 Assay overview: The Aryl hydrocarbon Receptor (AhR), a member of the family of basic helix-loop-helix transcription factors, is crucial to adaptive responses to environmental changes. AhR mediates cellular responses to environmental pollutants such as aromatic hydrocarbons through induction of phase I and II enzymes but also interacts with other nuclear receptor signaling pathways A cell based HepG2-AhR-luc assay (HG2L7.5c1 cell line, developed by Dr. Michael S. Denison, University of California at Davis) was used to assess the activation of AhR. HepG2 (human hepatocellular carcinoma) cells were stably transfected with an Ah receptor-responsive firefly luciferase reporter gene plasmid containing 20 dioxin responsive elements and luciferase reporter gene. Increased luciferase activity can be used to identify the compounds that induce AhR activation. The cytotoxicity of the compounds screened against the HepG2-AhR-luc cell line was tested in parallel by measuring the cell viability using CellTiter-Fluor assay in the same wells.
# Tox21 Assay Protocol Summary: 4000 cells in 5 uL/well were dispensed into white wall/solid bottom 1536-well plates using a Multidrop Combi (Thermo Fisher Scientific Inc., Waltham, MA) dispenser. After the assay plates were incubated at 37C for 5 h, 23 nL of compound or DMSO vehicle was transferred to the assay plates by a pintool station (Kalypsys, San Diego, CA). The plates were incubated at 37C for 24 hr. For cell viability measurement, 1 ul/well of CellTiter-Fluor reagent (Promega, Madison, WI) was added into the assay plates using a Flying Reagent Dispenser (FRD) (Aurora Discovery, CA),and then the assay plates were incubated at 37C for 30 min. The fluorescence intensity in the plates was measured using a ViewLux plate reader (PerkinElmer, Shelton, CT), followed by the addition of 4 uL of ONE-Glo Luciferase Assay reagent (Promega) using an FRD (Aurora Discovery). After the assay plates were incubated at room temperature for 30 min, luminescence intensity was measured using a ViewLux plate reader (Perkin Elmer).
# Potency is read from the fitted curve at half-maximal effect.
row,Structure (SMILES),Potency
1,Nc1ccc(O)c(C(=O)O)c1,inactive
2,CC(=O)OCC(COC(C)=O)OC(C)=O,inactive
3,O=S(=O)(O)c1ccc2cc(O)ccc2c1,inactive
4,Cn1cc[nH]c1=S,inactive
5,OCCc1ccccc1,inactive
6,O=C1NC(=O)c2ccccc21,inactive
7,CCCC(CCC)C(=O)O,inactive
8,CC(=O)Nc1nnc(S(N)(=O)=O)s1,inactive
9,CCCNC(=O)NS(=O)(=O)c1ccc(Cl)cc1,inactive
10,NS(=O)(=O)c1cc(C(=O)O)c(NCc2ccco2)cc1Cl,inactive
11,O=C(O)c1cccc([N+](=O)[O-])c1,inactive
12,O=c1cc[nH]c(=S)[nH]1,inactive
13,O=C1CN(/N=C/c2ccc([N+](=O)[O-])o2)C(=O)N1,30.5 µM (active) and 48.6 µM (active)
14,CCCC(O)C(CC)CO (stereo not given),inactive
15,CCCN(CCC)S(=O)(=O)c1ccc(C(=O)O)cc1,inactive
16,CCC1(c2ccccc2)C(=O)NCNC1=O,inactive
17,OC(Cn1cncn1)(Cn1cncn1)c1ccc(F)cc1F,inactive
18,O=NO,inactive
19,O=C(O)CCCCC(=O)O,inactive
20,Cc1ccc(C)c(OCCCC(C)(C)C(=O)O)c1,inactive

row,Structure (SMILES),Potency
1,COc1c2occc2cc2ccc(=O)oc12,inactive
2,O=C(O)c1cc(N=Nc2ccc(S(=O)(=O)Nc3ccccn3)cc2)ccc1O,inactive and 27.4 µM (active) and 30.6 µM (active)
3,CC(=O)NS(=O)(=O)c1ccc(N)cc1,inactive
4,NC(N)=O,inactive
5,O=C(c1ccccc1)c1ccccc1,inactive
6,COc1ccc2[nH]cc(CCNC(C)=O)c2c1,inactive
7,CC(O)CN(CCN(CC(C)O)CC(C)O)CC(C)O (stereo not given),inactive
8,NC(N)=NC(=O)c1nc(Cl)c(N)nc1N,inactive
9,Cc1cc(=O)n(-c2ccccc2)n1C,inactive
10,O=C(c1ccccc1)C(O)c1ccccc1 (stereo not given),inactive
11,O=C(O)c1cccnc1,inactive
12,O=C(O)C(=O)O,inactive
13,CC(O)C(=O)O (stereo not given),inactive
14,Cc1cn([C@H]2C[C@H](N=[N+]=[N-])[C@@H](CO)O2)c(=O)[nH]c1=O,inactive
15,CNC[C@H](O)c1cccc(O)c1,inactive
16,O=C(O)c1[nH]n(-c2ccc(S(=O)(=O)O)cc2)c(=O)c1N=Nc1ccc(S(=O)(=O)O)cc1,30.7 µM (active) and 22.7 µM (active)
17,Cc1noc(NS(=O)(=O)c2ccc(N)cc2)c1C,inactive
18,NC(=O)c1cnccn1,inactive
19,O=C(C1CCCCC1)N1CC(=O)N2CCc3ccccc3C2C1 (stereo not given),inactive
20,CCCCC(CC)COC(=O)/C=C/c1ccc(OC)cc1 (stereo not given),inactive
